From ChEMBL document CHEMBL3988442, “University of Dundee, Small-Polar-MMV Screening Library” (2021)

These compounds were tested against AMP-activated protein kinase, AMPK (Homo sapiens) (UniProt P54646+O43741+P54619+Q9UGJ0+Q9Y478+Q13131+Q9UGI9) (assay: AMP-dependent Kinase enzyme assay. An in vitro enzyme assay that detects ADP turnover that is directly proportional to AMPK activity. This uses naive AMPK that is activated during the assay with MK-8722). Conditions: 30 µM.
Format: functional
Set-up: scale not given: direction of the effect not stated beside the values

| SMILES | Percent Effect [%] |
| --- | --- |
| COc1ccc(CC(C)Nc2cccc(F)c2)cc1 (stereo not given) | 4.95 |
| COc1ccccc1CCN(C)Cc1nc(N)nc(N(C)C)n1 | -4.89 |
| COc1ccc(Cl)cc1CN(C)C(=O)CN1C(=O)CCC1C (stereo not given) | 6.65 |
| Cc1nc(C(=O)N[C@H]2COC[C@@H]2N2CCCCC2)cs1 | 4.08 |
| Cc1cc(C)c2[nH]c(C)c(CC(=O)N(C)CCN(C)C)c2c1 | 3.2 |
| O=C(c1nc(=O)[nH]c2ccccc12)N1CCCC2(CCNC2)C1 (stereo not given) | 1.4 |
| CSc1ccccc1C(=O)C1CCCN(Cc2cc(C(C)C)[nH]n2)C1 (stereo not given) | 6.61 |
| O=C1CC2(CCN(Cc3ccc(Cl)s3)C2)C(=O)N1 (stereo not given) | 12.7 |
| O=C(C1CCOCC1)N1C[C@H]2CC[C@@H]1CN(Cc1ccncc1)C2 | 0.59 |
| COc1ccc(NC(=O)CCN2CC=C(c3cnn(C)c3)CC2)cc1Cl | 12.5 |
| CC(C)c1ccccc1OCCNC(=O)N1CCC2(CC1)OCCO2 | -2.79 |
| O=C(O)[C@H]1CN(Cc2ccccc2)C[C@@H]1C(=O)c1ccccc1 | 12.8 |
| CC1CN(C)CCN1C(=O)Cc1cc(Cl)c2c(c1)OCCO2 (stereo not given) | 1.93 |
| Cn1ncc2c(NC3CN4CCC3CC4)nc(-c3ccncc3)nc21 (stereo not given) | 5.93 |
| CCc1ccc2ncn(Cc3ncc[nH]3)c(=O)c2c1 | 0.257 |
| CC(C)c1cc(N2CCC3(CC2)CN(C)CCN3C)ncn1 | -4.27 |
| CCNC(=O)[C@@H]1CN(Cc2ccccc2)C[C@H]1C(=O)c1ccc(F)cc1 | 15.1 |
| CC(=O)Nc1ccc(-c2ccccc2CCN)cc1 | 3.13 |
| Cc1nc(CC(=O)N2CCCC[C@H](N(C)C)C2)cs1 | -2.31 |
| O=C(NCCOc1cccc(Cl)c1Cl)N1CCC2(CC1)OCCO2 | 1.62 |
| O=C(N1CCCC1)N1C[C@H]2CC[C@@H]1CN(Cc1ccncc1)C2 | 2.18 |
| CNC(=O)[C@@H]1CN(Cc2ccccc2)C[C@H]1C(=O)c1ccc(F)cc1 | 12 |
| O=C(NCCc1c[nH]cn1)c1ccccc1C1CCNC1 (stereo not given) | -4.12 |
| O=C(NC1CC1)[C@H]1CN(Cc2ccccc2)C[C@@H]1C(=O)c1ccccc1 | 12.8 |

What follows are compounds tested against T1, Arginase-2, mitochondrial (Homo sapiens) (UniProt P78540) (assay: in vitro enzyme assay to detect the production of urea directly proportional to the activity of Arginase II). Conditions: 30 µM.
T1 sequence (whole entry): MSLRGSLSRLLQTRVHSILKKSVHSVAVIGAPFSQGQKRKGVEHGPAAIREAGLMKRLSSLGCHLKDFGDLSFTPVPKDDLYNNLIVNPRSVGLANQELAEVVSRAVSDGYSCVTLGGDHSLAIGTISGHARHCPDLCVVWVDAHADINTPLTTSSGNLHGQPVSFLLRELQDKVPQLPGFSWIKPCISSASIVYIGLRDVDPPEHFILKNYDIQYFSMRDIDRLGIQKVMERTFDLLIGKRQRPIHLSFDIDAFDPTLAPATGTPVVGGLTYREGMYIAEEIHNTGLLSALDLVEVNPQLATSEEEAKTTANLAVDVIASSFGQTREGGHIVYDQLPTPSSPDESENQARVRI
Format: functional
Set-up: scale not given: direction of the effect not stated beside the values

| SMILES | Percent Effect [%] |
| --- | --- |
| O=C1CSC(c2ccsc2)c2c(n(C3CCCC3)[nH]c2=O)N1 (stereo not given) | 4.87 |
| Cc1nc(NCC2CC2)nc2c1COCC21CCNC1 (stereo not given) | 8.11 |
| O=C1CSC(c2ccc(Cl)cc2Cl)c2c(n(C3CCOCC3)[nH]c2=O)N1 (stereo not given) | 8.11 |
| O=C1CSC(c2ccc(O)cc2)c2c(n(C3CCOCC3)[nH]c2=O)N1 (stereo not given) | 11.3 |
| O=C(NCc1ccccn1)[C@]12COC[C@H]1CN(Cc1ccsc1)C2 | 5.95 |
| O=C1CSC(c2ccncc2)c2c(n(C3CCOCC3)[nH]c2=O)N1 (stereo not given) | 9.19 |
| c1ccc(CN2CCC3(CC2)CCN(Cc2cccnc2)C3)nc1 | 8.11 |
| c1ccc(O[C@@H]2CO[C@@]3(CCCN(CC4CCOCC4)C3)C2)nc1 | 8.11 |
| c1ccc(O[C@H]2CO[C@@]3(CCCN(Cc4nccs4)C3)C2)nc1 | -0.54 |
| CN(Cc1ccco1)[C@@H]1CN(Cc2cccnc2)[C@@H]2CCCO[C@H]12 | 2.7 |
| CSc1ccc(C2SCC(=O)Nc3c2c(=O)[nH]n3C2CCOCC2)cc1 (stereo not given) | 8.11 |
| Cn1cc(C2SCC(=O)Nc3c2c(=O)[nH]n3C2CCOCC2)cn1 (stereo not given) | 0.54 |
| O=C1CSC(c2ccc(F)c(Cl)c2)c2c(n(C3CCOCC3)[nH]c2=O)N1 (stereo not given) | -0.54 |
| O=C1CSC(c2cccnc2)c2c(n(C3CCOCC3)[nH]c2=O)N1 (stereo not given) | 7.03 |
| CN(Cc1cncnc1)[C@H]1CN(Cc2ccco2)[C@@H]2CCCO[C@@H]21 | 4.87 |
| O=C1CSC(c2ccccc2)c2c(n(C3CCOCC3)[nH]c2=O)N1 (stereo not given) | 5.95 |
